Experimental data taken from PubChem BioAssay AID651814 (National Center for Advancing Translational Sciences (NCATS), 2012).
In all, about 2,100 compounds went through this assay and about 590 (28%) were called active. Roughly 42% stayed inconclusive and do not appear here. This is one part of the list. Unmarked numbers belong to inactive results. Calls follow the shape of the dose curve; as a rule, active = well fitted inhibition curve with a large enough effect; inconclusive = small, poorly fitted or top-dose-only effect; inactive = flat fitted curve, though single readings scatter.

What follows are compounds tested against DNA dC->dU-editing enzyme APOBEC-3F (Homo sapiens) (UniProt Q8IUX4) (assay: qHTS for inhibitors of Vif-A3F interactions: Cherry picks). Settings: HeLa A3F-eYFP + Vif (tagged APOBEC3F with the HIV-1 protein that degrades it), eYFP fluorescence, 24 h.
How it was run: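 HeLa cells stably expressing A3F-eYFP plus Vif, cultured overnight, then exposed to compounds at several concentrations for 24 h at 37 deg C. Reduced Vif-driven degradation read as rising eYFP fluorescence (488 nm ex/500-530 nm em) by laser-scanning cytometry; MG132 as positive control.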
Also: nearly all actives have a fitted effect of over 70% in size.
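For max response in this document: % of control where 0% means no effect; active compounds raise eYFP fluorescence by blocking Vif-driven A3F loss.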
Potency is read from the fitted curve at half-maximal effect.

Chain of DNA dC->dU-editing enzyme APOBEC-3F (Homo sapiens) (Q8IUX4 whole entry, looked up): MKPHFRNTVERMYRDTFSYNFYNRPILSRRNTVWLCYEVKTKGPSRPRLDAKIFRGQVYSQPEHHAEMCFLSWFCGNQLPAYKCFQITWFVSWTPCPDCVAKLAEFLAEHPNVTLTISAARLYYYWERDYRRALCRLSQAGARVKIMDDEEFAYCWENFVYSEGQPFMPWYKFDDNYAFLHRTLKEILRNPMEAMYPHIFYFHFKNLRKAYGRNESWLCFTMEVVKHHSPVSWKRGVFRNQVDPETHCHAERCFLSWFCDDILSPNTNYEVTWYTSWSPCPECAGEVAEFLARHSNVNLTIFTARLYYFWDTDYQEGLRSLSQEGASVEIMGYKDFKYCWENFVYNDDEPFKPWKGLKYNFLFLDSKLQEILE

Row | SMILES | max response [%] | Potency
1 | COc1cccc(N2CCN(Cc3nc4scc(-c5ccccc5)c4c(=O)[nH]3)CC2)c1 | – | 17.7 µM (active)
2 | CCOc1ccc(Br)cc1C1C(C(=O)OC)=C(N)Oc2cc(N(C)C)ccc21 (stereo not given) | -21.7 | –
3 | COc1cnc(-c2ccccn2)nc1Oc1ccc(F)cc1F | 2.31 | –
4 | N#CC1=C(N)Oc2ccc3ccc(O)cc3c2C1c1ccsc1 (stereo not given) | -15.9 | –
5 | CCc1cc[n+](-c2nc3ccccc3nc2[N-]S(=O)(=O)c2ccc(Br)s2)cc1 | – | 23.1 µM (active)
6 | CC1(C)CC(=O)C(C=Nc2cc(C(=O)c3ccccc3)ccc2N)=C(O)C1 | -20.7 | –
7 | CC(=O)c1cccc(NC(=O)C2CCCN(S(=O)(=O)c3cccc4nonc34)C2)c1 (stereo not given) | -0.245 | –
8 | O=C1S/C(=C\c2ccc(N3CCOCC3)o2)C(=O)N1c1ccccc1 | – | 3.53 µM (active)
9 | CN1/C(=C\C=C2/SC(=S)NC2=O)C(C)(C)c2ccccc21 | – | 4.44 µM (active)
10 | CCOC(=O)CSc1nc2c(c(=O)[nH]1)C(C)(CC)Cc1ccccc1-2 (stereo not given) | – | 8.2 µM (active)
11 | CC(=O)c1cc2c(cc1NS(=O)(=O)c1ccc(C)cc1)OCCO2 | -26.6 | –
12 | CCCCN1C(=O)/C(=C/C=C2\Oc3ccccc3N2CC)SC1=S | -1.16 | –
13 | CC(=O)Nc1sc(/C(C#N)=C/c2ccc(Cl)c(Cl)c2)nc1-c1ccc(C)cc1 | – | 2.59 µM (active)
14 | Cc1ccc(O)c(NC(=O)c2cc(-c3ccccc3O)no2)c1 | – | 18.4 µM (active)
15 | O=C(O)CSc1c2ccccc2cc2ccccc12 | -4.37 | –
16 | COc1cc2c3nnc(-c4ccc(F)cc4)c-3cn(Cc3ccc(C)cc3)c2cc1OC | – | 9.94 µM (active)
17 | Cc1cccc(N=C2NC(=O)/C(=C/c3cccn3C)S2)c1 | -9.23 | –
18 | Cc1c(NC(=O)c2csc3c2CCCC3)c(=O)n(-c2ccccc2)n1C | 0.352 | –
19 | Cc1nc2c3cc(F)ccc3n(Cc3ccccc3F)c2s1 | – | 14 µM (active)
20 | COc1ccc2nc3ccccc3nc2c1NC(=O)c1ccc(Cl)cc1Cl | – | 3.53 µM (active)
21 | CS(=O)(=O)Nc1ccc(C2=NN(S(C)(=O)=O)C(c3ccc4c(c3)OCO4)C2)cc1 (stereo not given) | – | 17.7 µM (active)
22 | Cc1ccc(-c2nc3ncccc3o2)cc1NC(=O)c1ccc([N+](=O)[O-])o1 | -17.2 | –
23 | Cc1c(Cl)cccc1-c1ccc(/C=C(\C#N)c2nc3ccccc3[nH]2)o1 | – | 20.6 µM (active)
24 | COc1ccccc1OCC(=O)N/N=C/C=C/c1ccc([N+](=O)[O-])o1 | – | 10.3 µM (active)
25 | CC(C)(C)NCC(=Cc1ccccc1)C(=O)c1ccccc1 | 10 | –
26 | CC[n+]1ccc(/C=C/c2c[nH]c3ccccc23)cc1 | – | 9.2 µM (active)
27 | Cc1ccc(Cl)cc1NC(=O)Nc1cn(CC(C)C)c(=O)c2ccccc12 | -13.3 | –
